{"source": "the supplement of paper PMC8975748", "note": "Structures can show the parent of a compound that is named as a salt.", "data": [{"tested_on": "Saccharomyces cerevisiae BY4741 SeMeCo community", "assay": "z-score of subpopulation abundance vs DMSO median, subpopulation auxotrophic for HLM; higher = larger share of this subpopulation than in DMSO controls", "details": "10 µM; 24 h; SM minimal medium; subpopulation (auxotrophy): HLM", "experimental": "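Fluorescent four-plasmid SeMeCo (self-establishing metabolically cooperating S. cerevisiae BY4741 community; plasmids pH-mRuby2, pL-mWasabi, pU-eCFP, pM-TagRFP657) was grown 24 h in minimal SM medium with each Selleck FDA-approved drug at 10 µM in 384-well plates. Cells were fixed and imaged by high-content confocal microscopy. For each auxotrophic subpopulation (and the prototroph), a z-score gives the deviation from the DMSO vehicle-control population median.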", "values": [{"compound": "Nc1nc2c(ncn2COC(CO)CO)c(=O)[nH]1", "note": "[Ganciclovir]", "z-score of subpopulation abundance": -0.21}, {"compound": "CCCNC(C)C(=O)Nc1ccccc1C", "note": "(stereo not given) [Prilocaine]", "z-score of subpopulation abundance": 0.16}, {"compound": "O=C1CN2Cc3c(ccc(Cl)c3Cl)N=C2N1", "note": "[Anagrelide HCl]", "z-score of subpopulation abundance": 1.02}, {"compound": "CC(=O)O[C@H]1C[C@@]2(C)[C@@H](C[C@@H](O)[C@H]3[C@@]4(C)CC[C@@H](O)[C@@H](C)[C@@H]4CC[C@@]32C)/C1=C(\\CCC=C(C)C)C(=O)O", "note": "[Fusidate Sodium]", "z-score of subpopulation abundance": 1.04}, {"compound": "CN(C)CC(c1ccc(O)cc1)C1(O)CCCCC1", "note": "(stereo not given) [Desvenlafaxine]", "z-score of subpopulation abundance": -0.85}, {"compound": "CCCCNc1ccc(C(=O)OCCN(C)C)cc1", "note": "[Tetracaine HCl]", "z-score of subpopulation abundance": 0.52}, {"compound": "CN(C)CCC=C1c2ccccc2C(C)(C)c2ccccc21", "note": "[Melitracen hydrochloride]", "z-score of subpopulation abundance": -1.11}, {"compound": "C[C@H]1COc2c(N3CCN(C)CC3)c(F)cc3c(=O)c(C(=O)O)cn1c23", "note": "[Levofloxacin]", "z-score of subpopulation abundance": -1.03}, {"compound": "NC12CC3CC(CC(C3)C1)C2", "note": "[Amantadine HCl]", "z-score of subpopulation abundance": -0.47}, {"compound": "Nc1ccc(/N=N/c2ccccc2)c(N)n1", "note": "[Phenazopyridine HCl]", "z-score of subpopulation abundance": 0.39}, {"compound": "COc1ccc(C(C)=O)c(O)c1", "note": "[Paeonol]", "z-score of subpopulation abundance": -0.22}, {"compound": "CC(C)[C@H](N)C(=O)OCCOCn1cnc2c(=O)nc(N)[nH]c21", "note": "[Valaciclovir HCl]", "z-score of subpopulation abundance": -0.27}, {"compound": "Cc1cccc(N(C)C(=S)Oc2ccc3ccccc3c2)c1", "note": "[Tolnaftate]", "z-score of subpopulation abundance": -0.75}, {"compound": "C[C@]12CCC3=C4CCC(=O)C=C4CC[C@H]3[C@@H]1CC[C@@]2(O)CC#N", "note": "[Dienogest]", "z-score of subpopulation abundance": -0.38}, {"compound": "Cc1ccc(Sc2ccccc2N2CCNCC2)c(C)c1", "z-score of subpopulation abundance": -0.35}, {"compound": "Cc1c(Cl)cccc1Nc1ccccc1C(=O)O", "note": "[Tolfenamic Acid]", "z-score of subpopulation abundance": -0.79}, {"compound": "C[C@]1(COc2ccc(N3CCC(Oc4ccc(OC(F)(F)F)cc4)CC3)cc2)Cn2cc([N+](=O)[O-])nc2O1", "note": "[Delamanid]", "z-score of subpopulation abundance": 0.05}, {"compound": "Cc1c(S(=O)(=O)O)oc2c1C(=O)C(=O)c1c-2ccc2c1CCCC2(C)C", "note": "[Tanshinone IIA sulfonate (sodium)]", "z-score of subpopulation abundance": 3.71}, {"compound": "COCCCC/C(=N\\OCCN)c1ccc(C(F)(F)F)cc1", "note": "[Fluvoxamine maleate]", "z-score of subpopulation abundance": -0.76}, {"compound": "CCCCCCCCCCCCCCCC[N+](C)(C)C", "note": "[Cetrimonium Bromide (CTAB)]", "z-score of subpopulation abundance": 50.7}, {"compound": "Cc1ccc(S(=O)(=O)NC(=O)NN2CC3CCCC3C2)cc1", "note": "(stereo not given) [Gliclazide]", "z-score of subpopulation abundance": -0.16}, {"compound": "CCn1cc(C(=O)O)c(=O)c2ccc(C)nc21", "note": "[Nalidixic acid]", "z-score of subpopulation abundance": -0.21}, {"compound": "C#CCC(Cc1cnc2nc(N)nc(N)c2n1)c1ccc(C(=O)N[C@@H](CCC(=O)O)C(=O)O)cc1", "note": "(stereo not given in full) [Pralatrexate]", "z-score of subpopulation abundance": 4.47}, {"compound": "CC(C)(C)C1CCC(CC2=C(O)c3ccccc3C(=O)C2=O)CC1", "note": "(stereo not given) [Buparvaquone]", "z-score of subpopulation abundance": 0.05}, {"compound": "CO[C@H]1C[C@@H]2CC[C@@H](C)[C@@](O)(O2)C(=O)C(=O)N2CCCC[C@H]2C(=O)O[C@H]([C@H](C)C[C@@H]2CC[C@@H](OP(C)(C)=O)[C@H](OC)C2)CC(=O)[C@H](C)/C=C(\\C)[C@@H](O)[C@@H](OC)C(=O)[C@H](C)C[C@H](C)/C=C/C=C/C=C/1C", "note": "[Ridaforolimus (Deforolimus, MK-8669)]", "z-score of subpopulation abundance": 16.1}, {"compound": "C=CC1=C(C(=O)O)N2C(=O)[C@@H](NC(=O)/C(=N\\OCC(=O)O)c3csc(N)n3)[C@H]2SC1", "note": "[Cefixime]", "z-score of subpopulation abundance": -0.25}, {"compound": "Nc1nc2ccc(OC(F)(F)F)cc2s1", "note": "[Riluzole]", "z-score of subpopulation abundance": 0.67}, {"compound": "NC(=O)c1cn(Cc2c(F)cccc2F)nn1", "note": "[Rufinamide]", "z-score of subpopulation abundance": 0.38}, {"compound": "CC(C)C(=O)Oc1ccc(CO)cc1[C@H](CCN(C(C)C)C(C)C)c1ccccc1", "note": "[Fesoterodine Fumarate]", "z-score of subpopulation abundance": -1}, {"compound": "C[C@@H](O)[C@H]1C(=O)N2C(C(=O)[O-])=C(SC3Cn4cnc[n+]4C3)[C@H](C)[C@H]12", "note": "(stereo not given in full) [Biapenem]", "z-score of subpopulation abundance": -0.52}, {"compound": "N[C@@H](CCC(=O)O)C(=O)O", "note": "[(S)-Glutamic acid]", "z-score of subpopulation abundance": 0.07}, {"compound": "Cc1cc(C)nc(O)n1.O=C(Nc1ccc([N+](=O)[O-])cc1)Nc1ccc([N+](=O)[O-])cc1", "note": "[Nicarbazin]", "z-score of subpopulation abundance": -0.49}, {"compound": "Nc1nc2c(ncn2COCCO)c(=O)[nH]1", "note": "[Aciclovir]", "z-score of subpopulation abundance": -0.49}, {"compound": "CO[C@H]1C[C@@H]2CC[C@@H](C)[C@@](O)(O2)C(=O)C(=O)N2CCCC[C@H]2C(=O)O[C@H]([C@H](C)C[C@@H]2CC[C@H](n3cnnn3)[C@H](OC)C2)CC(=O)[C@H](C)/C=C(\\C)[C@@H](O)[C@@H](OC)C(=O)[C@H](C)C[C@H](C)/C=C/C=C/C=C/1C", "note": "[Zotarolimus(ABT-578)]", "z-score of subpopulation abundance": 18.4}, {"compound": "CCCCN1CCCC[C@H]1C(=O)Nc1c(C)cccc1C", "note": "[Levobupivacaine HCl]", "z-score of subpopulation abundance": -0.93}, {"compound": "CC(C)c1nc(N(C)S(C)(=O)=O)nc(-c2ccc(F)cc2)c1/C=C/[C@@H](O)C[C@@H](O)CC(=O)O", "note": "[Rosuvastatin]", "z-score of subpopulation abundance": 3.7}, {"compound": "COCC1=C(C(=O)OC(C)OC(=O)OC(C)C)N2C(=O)[C@@H](NC(=O)/C(=N\\OC)c3csc(N)n3)[C@H]2SC1", "note": "(stereo not given in full) [Cefpodoxime proxetil]", "z-score of subpopulation abundance": -0.08}, {"compound": "Oc1c(Cl)cc(Cl)c(Cl)c1Cc1c(O)c(Cl)cc(Cl)c1Cl", "note": "[Hexachlorophene]", "z-score of subpopulation abundance": 8.62}, {"compound": "O=C1[C@H]2CCCC[C@H]2C(=O)N1CCCCN1CCN(c2nsc3ccccc23)CC1", "note": "[Perospirone hydrochloride]", "z-score of subpopulation abundance": 0.02}, {"compound": "N#Cc1ccc2[nH]cc(CCCCN3CCN(c4ccc5oc(C(N)=O)cc5c4)CC3)c2c1", "note": "[Vilazodone]", "z-score of subpopulation abundance": 0.08}]}]}
